Source: PubChem BioAssay
Activity calls are given as the source filed them.

Experiments:
[1] = system: Plasmodium falciparum Sir2 (PF13_0152, Sir2A); assay: Plasmodium falciparum Sir2A binding compounds – biochemical, small-molecule microarray, 635 nm fluorescence, primary screen (AID 1098); settings: fluorescence 635 nm, higher = more signal;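 note: score merges spot fluorescence intensity with its signal-to-noise ratio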
[2] = probe aDKK1 binding to arrayed compounds – biochemical, biotinylated probe, 635/667 nm fluorescence, primary screen (AID 1099); settings: small-molecule microarray, higher = more signal;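 note: score merges 667nm spot fluorescence with signal to noise across triplicate slides; reference of the scale not given here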
[3] = probe aCHRDL2 binding to arrayed compounds – biochemical, biotinylated probe, 635/667 nm fluorescence, primary screen (AID 1100); settings: small-molecule microarray, higher = more signal
[4] = change in splice reporter luminescence, either direction, cell-based, HEK293, spliceosome inhibition project, primary screen (AID 1101); settings: HEK293 splicing luciferase reporter, 24 h, higher = more signal, called active from +8 up or from −8 down;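 note: HEK293 cells carrying a splicing-competent luciferase reporter gene; test concentration not given here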
[5] = biological target: Fibroblast growth factor 10 (Homo sapiens) (UniProt O15520); assay: compounds binding fibroblast growth factor 10 – biochemical, small-molecule microarray, 635 nm fluorescence, primary screen (AID 1102); settings: FGF10 binding, fluorescence 635 nm, higher = more signal
[6] = system: glycogen synthase kinase-3 (GSK3A per assay name; protocol says GSK3B); assay: compounds binding glycogen synthase kinase-3 – biochemical, small-molecule microarray, 635 nm fluorescence, GSK3A, primary screen (AID 1103); settings: fluorescence 635 nm, higher = more signal; note: the record names both GSK3A and GSK3B
[7] = biological target: Epidermal growth factor receptor (Homo sapiens) (UniProt P00533); assay: compounds binding epidermal growth factor receptor – biochemical, small-molecule microarray, 635 nm fluorescence, primary screen (AID 1104); settings: EGFR binding, higher = more signal;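 note: score merges 667 nm emission intensity with spot signal to noise over triplicate slides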
[8] = biological target: Follistatin-related protein 3 (Homo sapiens) (UniProt O95633); assay: compounds binding follistatin-related protein 3 – biochemical, small-molecule microarray, 635 nm fluorescence, primary screen (AID 1105); settings: FSTL3 binding, higher = more signal;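 note: score merges emission near 667 nm and signal to noise per printed spot across three slides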
[9] = biological target: Dickkopf-related protein 1 (Homo sapiens) (UniProt O94907); assay: small molecules binding DKK1 protein – biochemical, small-molecule microarray, 635 nm fluorescence scan, primary screen (AID 1106); settings: higher = more signal;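 note: score merges emission near 667 nm with signal to noise over three replicate slides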
[10] = system: Inhibin beta A chain (activin A); assay: small molecules binding activin A – biochemical, small-molecule microarray, 635 nm fluorescence scan, primary screen (AID 1107); settings: INHBA, higher = more signal;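 note: mouse activin A protein probed at 4.33 µg/mL on printed slides; score merges bound-protein fluorescence near 667 nm with spot signal-to-noise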

Sequence of Epidermal growth factor receptor (Homo sapiens) (P00533 whole entry, looked up): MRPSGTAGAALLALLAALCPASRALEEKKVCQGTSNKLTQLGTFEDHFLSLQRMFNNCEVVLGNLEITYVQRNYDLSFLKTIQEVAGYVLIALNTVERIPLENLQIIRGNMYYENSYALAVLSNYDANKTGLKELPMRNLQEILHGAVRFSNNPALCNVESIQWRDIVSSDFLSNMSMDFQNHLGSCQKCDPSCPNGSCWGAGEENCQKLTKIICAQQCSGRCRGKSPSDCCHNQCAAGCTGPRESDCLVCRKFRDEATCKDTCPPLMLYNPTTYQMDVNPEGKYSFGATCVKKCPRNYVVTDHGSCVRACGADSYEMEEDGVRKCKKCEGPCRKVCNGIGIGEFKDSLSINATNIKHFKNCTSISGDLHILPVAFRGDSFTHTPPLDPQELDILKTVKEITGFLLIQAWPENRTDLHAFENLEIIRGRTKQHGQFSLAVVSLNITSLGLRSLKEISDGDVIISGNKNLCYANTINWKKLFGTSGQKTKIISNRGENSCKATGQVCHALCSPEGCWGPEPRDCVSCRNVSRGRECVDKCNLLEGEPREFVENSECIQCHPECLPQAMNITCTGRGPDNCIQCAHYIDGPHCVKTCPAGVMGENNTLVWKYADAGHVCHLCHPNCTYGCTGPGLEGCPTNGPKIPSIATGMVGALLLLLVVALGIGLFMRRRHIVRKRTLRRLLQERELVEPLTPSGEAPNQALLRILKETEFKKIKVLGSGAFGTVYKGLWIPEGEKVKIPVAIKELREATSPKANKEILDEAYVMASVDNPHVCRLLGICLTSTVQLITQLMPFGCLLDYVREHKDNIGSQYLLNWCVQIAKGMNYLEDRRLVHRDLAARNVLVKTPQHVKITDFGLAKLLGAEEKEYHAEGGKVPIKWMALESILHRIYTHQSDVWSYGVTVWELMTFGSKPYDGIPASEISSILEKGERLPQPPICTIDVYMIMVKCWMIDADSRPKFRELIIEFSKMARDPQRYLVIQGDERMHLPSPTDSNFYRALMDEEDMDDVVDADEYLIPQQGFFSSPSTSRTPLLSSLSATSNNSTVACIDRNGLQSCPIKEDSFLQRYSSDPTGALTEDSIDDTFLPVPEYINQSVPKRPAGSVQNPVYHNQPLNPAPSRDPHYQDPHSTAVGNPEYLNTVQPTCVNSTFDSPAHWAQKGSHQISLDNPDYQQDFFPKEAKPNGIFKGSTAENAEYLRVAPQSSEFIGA
Sequence of Fibroblast growth factor 10 (Homo sapiens) (O15520 whole entry, looked up): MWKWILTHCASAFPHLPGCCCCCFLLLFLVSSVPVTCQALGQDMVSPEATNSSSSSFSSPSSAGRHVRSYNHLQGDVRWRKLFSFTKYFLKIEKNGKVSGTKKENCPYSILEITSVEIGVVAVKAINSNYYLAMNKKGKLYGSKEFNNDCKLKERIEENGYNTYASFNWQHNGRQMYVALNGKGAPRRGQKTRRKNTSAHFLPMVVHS
Sequence of Dickkopf-related protein 1 (Homo sapiens) (O94907 whole entry, looked up): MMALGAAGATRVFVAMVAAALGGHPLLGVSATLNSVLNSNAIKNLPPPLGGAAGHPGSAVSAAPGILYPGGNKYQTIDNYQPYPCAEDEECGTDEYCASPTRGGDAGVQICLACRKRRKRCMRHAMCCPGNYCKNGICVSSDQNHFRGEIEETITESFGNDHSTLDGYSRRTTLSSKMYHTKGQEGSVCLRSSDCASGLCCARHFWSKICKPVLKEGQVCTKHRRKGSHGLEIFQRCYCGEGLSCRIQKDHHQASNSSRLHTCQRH
Sequence of Follistatin-related protein 3 (Homo sapiens) (O95633 whole entry, looked up): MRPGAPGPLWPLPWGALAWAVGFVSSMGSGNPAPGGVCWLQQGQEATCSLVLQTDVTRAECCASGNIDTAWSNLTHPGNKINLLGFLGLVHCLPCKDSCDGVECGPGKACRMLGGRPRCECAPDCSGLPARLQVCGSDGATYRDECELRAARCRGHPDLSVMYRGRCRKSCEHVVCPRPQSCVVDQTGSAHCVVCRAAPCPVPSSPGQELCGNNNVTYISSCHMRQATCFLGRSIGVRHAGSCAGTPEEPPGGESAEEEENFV

| SMILES | composite z-score [1] | composite z-score [2] | composite z-score [3] | z-score [4] | composite z-score [5] | composite z-score [6] | composite z-score [7] | composite z-score [8] | composite z-score [9] | composite z-score [10] |
| --- | --- | --- | --- | --- | --- | --- | --- | --- | --- | --- |
| CC1=C([C@H](O)CCc2ccccc2)[C@H](CO)[C@@H]2C(=O)N(C)C(=O)[C@@H]2C1 | 0.843 | -0.173 | -0.495 | 0.626 (inactive) | 0.383 | 0.271 | 0.243 | 0.491 | 0.446 | 0.162 |
| COC(=O)[C@@]1(Cc2ccc(OC)cc2)[C@H]2c3cc(C(=O)N(C)C)n(Cc4ccc(Cl)c(C(F)(F)F)c4)c3C[C@H]2CN1C(=O)c1ccccc1 | 0.546 | 1.45 | 1.49 | 0.524 (inactive) | 0.523 | 0.363 | -0.242 | 0.83 | -1.12 | 0.986 |
| CCOC(=O)C[C@H]1[C@H](OC(=O)c2cc3ccccc3oc2=O)[C@@H](NC(=O)c2ccc(-c3ccccc3)cc2)c2cc(OCCCO)ccc2N1C(=O)c1ccc2ccccc2n1 | 0.853 | -0.183 | -0.386 | -0.338 (inactive) | 0.93 | 1.01 | 0.622 | 1.06 | 0.45 | 0.379 |
| COC1OC[C@]2(C)[C@H]3C4=C(CN2C(=O)OC(C)(C)C)[C@H](C)C(CO)C(CO)C4CC[C@@H]13 (stereo not given in full) | 0.422 | 1.39 | 1.52 | 2.09 (inactive) | 0.513 | 1.18 | 0.0188 | 0.823 | -0.362 | 1.17 |
| COc1ccc([Si](C)(C)[C@@H]2[C@@H](CC(=O)N3Cc4ccccc4C[C@H]3CO)O[C@]3(C(=O)N(Cc4cccc(N5C(=O)c6cccc7cccc5c67)c4)c4ccccc43)[C@H]2C)cc1 | 1.25 | -0.199 | 0.208 | 0.93 (inactive) | 0.579 | 0.313 | 0.982 | 1.43 | 1.43 | 0.636 |
| O=C1O[C@@H](c2ccccc2)[C@@H](c2ccccc2)N2[C@@H](c3ccccc3OCCO)[C@]3(C(=O)Nc4ccc(C#CCCO)cc43)[C@@H](C(=O)N3CCCCCCC3)[C@H]12 | 2.19 | 3.2 | 1.87 | -1.32 (inactive) | 1.71 | 1.45 | 2.05 | 1.78 | 2.69 | 2.05 |
| C=CCC(OC(C)=O)[C@@H]1[C@@H](N(Cc2ccc(-c3cccc(C(F)(F)F)c3)o2)C(=O)c2ccc(C)cc2)c2cc(OCCCO)ccc2N1C(=O)c1ccc2ccccc2c1 (stereo not given in full) | 0.178 | -0.149 | 0.155 | -0.619 (inactive) | 0.298 | -0.461 | -0.0161 | 0.443 | 0.217 | 1.01 |
| C=CCC(OC(C)=O)[C@@H]1[C@@H](N(Cc2cccc3ccccc23)C(=O)c2cccc3ccccc23)c2cc(OCCCO)ccc2N1C(=O)c1ccc(-c2ccccc2)cc1 (stereo not given in full) | 0.17 | 0.0752 | -0.0302 | -0.566 (inactive) | 0.0819 | 0.0512 | 0.364 | -0.184 | 0.0116 | 0.855 |
| C[C@@H]1NC(=O)[C@@]23C(=O)N[C@@H](Cc4ccccc4)C2[C@H](C)[C@@]2(C)O[C@H]2C3/C=C/C/C=C\CNC(=O)[C@@H]2CCCN2C1=O (stereo not given in full) | 0.685 | -0.33 | -0.339 | -0.0139 (inactive) | 0.0528 | -0.438 | -0.0154 | -0.165 | 0.0077 | 1.35 |
| CCOC(=O)C[C@H]1[C@H](OC(=O)c2cc3ccccc3oc2=O)[C@@H](NC(=O)Cc2ccc(OC)cc2)c2cc(OCCCO)ccc2N1C(=O)c1ccc2ccccc2n1 | 0.195 | 0.0588 | -0.335 | 0.126 (inactive) | 1.28 | 0.372 | 0.409 | 0.889 | 0.578 | 0.155 |
| C=C(COC)/C(=C/C[C@H](OC(C)=O)c1ccc(OCCO)cc1)c1cc(C(=O)OC)ccc1OC | 1.38 | 0.0841 | -0.24 | -0.195 (inactive) | 1.48 | 0.416 | 0.148 | 0.924 | 0.468 | 0.72 |
| CCCC[C@@H](O)C1=C(COc2ccccc2)C[C@H]2C(=O)N(C)C(=O)[C@H]2[C@H]1CO | 0.119 | -0.423 | -0.575 | -1.3 (inactive) | -0.0816 | -0.0425 | -0.333 | -0.0008 | -0.0034 | 0.799 |
| O=C1OCC=C[C@H]2OC34C=CCN(Cc5ccccc5)C(=O)[C@H]3N(CCCCCCO)C(=O)[C@@H]4[C@@H]12 (stereo not given in full) | 1.82 | -0.305 | 0.777 | 0.148 (inactive) | -0.735 | -0.868 | -0.825 | -0.608 | -1.03 | 0.652 |
| O=C1NC(=O)C2C1C=CC(C(O)c1c(F)cccc1Cl)N2Nc1ccc(Cl)cc1Cl (stereo not given) | 1.49 | 1.4 | 1.41 | 1.57 (inactive) | 0.185 | 0.249 | -0.391 | 0.0256 | -0.367 | 1.29 |
| Cc1ccccc1C(O)C1C=CC2C(=O)N(C)C(=O)C2N1N(c1ccccc1)c1ccccc1 (stereo not given) | -0.167 | 0.858 | 0.11 | 0.595 (inactive) | 0.362 | -0.401 | 0.304 | 0.0459 | 0.119 | 1.33 |
| O=C1O[C@H](c2ccccc2)[C@H](c2ccccc2)N2[C@H]1[C@@H](C(=O)Nc1nc3ccccc3s1)[C@]1(C(=O)Nc3ccccc31)[C@H]2c1ccc(OCCO)cc1 | 1.35 | 0.07 | 0.341 | -0.472 (inactive) | 0.841 | 1.31 | 0.836 | 1.36 | 1.31 | 0.715 |
| Cc1cc(C)c(C(O)C2C=CC3C(=O)NC(=O)C3N2Nc2ccc(Cl)cc2Cl)c(C)c1 (stereo not given) | 0.651 | 0.639 | 1.2 | 0.465 (inactive) | 0.871 | 0.753 | 0.253 | 0.95 | -0.0057 | 1.31 |
| COc1ccc(C#Cc2ccc3c(c2)[C@]2(C(=O)N3)[C@H](c3ccc(O)cc3)N3[C@H](c4ccccc4)[C@H](c4ccccc4)OC(=O)[C@H]3[C@@H]2C(=O)O)cc1 | 1.04 | -0.901 | -0.596 | -0.518 (inactive) | 0.368 | 0.74 | -0.209 | -0.114 | -0.474 | 0.326 |
| COC(=O)[C@@]1(Cc2ccccc2)[C@H]2c3cc(C(=O)N(C)C)n(CCc4ccc(O)c(OC)c4)c3C[C@H]2CN1C(=O)c1ccccc1 | 0.0108 | 1.32 | 0.379 | 0.905 (inactive) | 0.626 | 0.652 | 0.569 | 0.37 | 0.358 | -0.0861 |
| CCCCO[C@H]1C[C@H]2C(I)=C[C@@H]1C(=O)[C@]21CO1 | 1.08 | -0.37 | -0.529 | -0.26 (inactive) | 0.104 | -0.487 | 0.0707 | 0.127 | 0.668 | 0.173 |
| CC(C)C[C@@H]1NC(=O)[C@@H]2C[C@H](C(=O)NCCCCN(C)C)[C@H](c3cccc(OCCO)c3)N2C1=O | 1.66 | -0.224 | 0.0176 | -0.464 (inactive) | -0.272 | -1.24 | -0.0053 | -0.135 | 0.212 | 0.266 |
| CC=CC(O)C1C=CC2C(=O)N(c3ccccc3)C(=O)C2N1Nc1ccccc1F (stereo not given) | 0.32 | 1.24 | 0.76 | 0.095 (inactive) | 0.169 | -0.352 | 0.114 | -0.0808 | 0.0324 | 1.21 |
| COc1ccc(NC(=O)O[C@H]2[C@H](OC(=O)Nc3ccccc3)[C@H](OC(=O)Nc3ccccc3)[C@@H](OC)O[C@@H]2CO)cc1 | 1.58 | 0.891 | 0.816 | -0.0162 (inactive) | 1.27 | 1.07 | -0.171 | 0.806 | 0.426 | 0.593 |
| O=C1N(Cc2ccccc2)c2ccccc2[C@@H]2OC(c3ccc(OCCCO)cc3)=N[C@]12Cc1ccccc1 | 0.959 | 0.659 | 1 | -0.0483 (inactive) | 0.504 | 0.852 | 0.224 | 0.61 | 0.0877 | 1.13 |
| Cc1ccc(S[C@]2(C(=O)NCC(F)(F)F)CC(=O)N(C3CCCCC3)[C@@H]2c2ccc(CO)cc2I)cc1 | 0.894 | 0.119 | 0.408 | -0.635 (inactive) | 0.919 | 1.24 | 0.395 | 0.914 | 0.133 | 0.469 |
| NC(=O)NCC#Cc1ccc2c(c1)[C@]1(C(=O)N2)[C@H](C(=O)O)[C@H]2C(=O)O[C@H](c3ccccc3)[C@H](c3ccccc3)N2[C@@H]1c1ccc(OCCO)cc1 | 1.49 | 0.0638 | 0.799 | -0.253 (inactive) | 0.261 | -0.547 | -0.03 | 0.582 | 0.158 | 0.882 |
| CCOC(=O)C1=CC[C@@H](c2ccc(OCc3ccccc3)c(OC)c2)N(S(=O)(=O)c2ccc(C)cc2)[C@H]1c1ccc(SC)cc1 | 1.26 | 0.842 | 1.04 | 0.236 (inactive) | 1.1 | 0.587 | 0.838 | 1.12 | 0.174 | 0.994 |
